From the supplement of paper PMC12494721
Structures can show the parent of a compound that is named as a salt.

system: Klebsiella aerogenes DSM 30053; assay: fold change of Cadaverine concentration vs plate DMSO controls (fold change (ratio)); higher = more amine produced, active = hit call of the paper (significant change in both replicates, either direction); details: incubation time: 27 h, anaerobic, 37 °C
Method in brief: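 In 80 µL wells, cultures of four gut bacterial strains in mGAM started at OD 0.1 before a 1:1 dilution and grew anaerobically at 37 °C for 27 h. Compounds were added to 20 µM final, except sweeteners at 50 µM final. After extraction of whole cultures with cold acetonitrile/methanol plus 0.1% formic acid and centrifugation, amines were measured by LC–triple-quadrupole MS in dynamic MRM mode against external calibration curves, with within-batch drift correction. Values give fold change over DMSO controls on the same plate, averaged across 2 biological replicates.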

| SMILES | fold change of Cadaverine concentration |
| --- | --- |
| O=C(O)c1cc(-c2ccc(F)cc2F)ccc1O [Diflunisal] (20 µM) | 0.994 (inactive) |
| Fc1ccc([C@@H]2CCNC[C@H]2COc2ccc3c(c2)OCO3)cc1 [Paroxetine hydrochloride] (20 µM) | 0.991 (inactive) |
| CCN(CC)CCOC(=O)C1(C2CCCCC2)CCCCC1 [Dicyclomine hydrochloride] (20 µM) | 1 (inactive) |
| CN1[C@@H]2CC[C@H]1C[C@@H](OC(=O)c1c[nH]c3ccccc13)C2 [Tropisetron hydrochloride] (20 µM) | 1.01 (inactive) |
| NC(=O)N1c2ccccc2CC(=O)c2ccccc21 [Oxcarbazepine] (20 µM) | 0.994 (inactive) |
| N=C(NCCCCCCNC(=N)NC(=N)Nc1ccc(Cl)cc1)NC(=N)Nc1ccc(Cl)cc1 [Chlorhexidine] (20 µM) | 1 (inactive) |
| CC(=O)Nc1ccccc1 [Acetanilide] (20 µM) | 1.01 (inactive) |
| Nc1nc(N)nc(-c2cc(Cl)ccc2Cl)n1 [Irsogladine maleate] (20 µM) | 0.997 (inactive) |
| Cc1ccsc1C(=CCCN1CCC[C@@H](C(=O)O)C1)c1sccc1C [Tiagabine hydrochloride] (20 µM) | 1.01 (inactive) |
| CC(C)NCC(O)c1ccc(O)c(O)c1 (single isomer, unassigned; (-)) [(-) Isoproterenol hydrochloride] (20 µM) | 1.02 (inactive) |
| CN(C)CCN(Cc1ccccc1)c1ccccn1 [Tripelennamine hydrochloride] (20 µM) | 1 (inactive) |
| C[C@H](NCc1ccc(OCc2cccc(F)c2)cc1)C(N)=O [Safinamide] (20 µM) | 0.983 (inactive) |
| Cc1cc(NS(=O)(=O)c2ccc(N)cc2)nc(C)n1 [Sulfisomidine] (20 µM) | 0.992 (inactive) |
| O=C(O)Cc1ccccc1Nc1c(Cl)cccc1Cl [Diclofenac sodium] (20 µM) | 1 (inactive) |
| CN1CCCN=C1/C=C/c1cccs1 [Pyrantel tartrate] (20 µM) | 1.02 (inactive) |
| CN(C(=O)C(Cl)Cl)c1ccc(OC(=O)c2ccco2)cc1 [Diloxanide furoate] (20 µM) | 0.997 (inactive) |
| O=C(Oc1ccccc1)c1ccccc1O [Phenyl salicylate] (20 µM) | 1 (inactive) |
| CCCCC(C)(O)C/C=C/[C@H]1[C@H](O)CC(=O)[C@@H]1CCCCCCC(=O)OC (mixture of isomers) [Misoprostol] (20 µM) | 0.995 (inactive) |
| Cc1cc(C(C)(C)C)c(O)c(C)c1CC1=NCCN1 [Oxymetazoline hydrochloride] (20 µM) | 1.01 (inactive) |
| CCN(CC)CCc1nc(-c2ccccc2)no1 [Oxolamine citrate salt] (20 µM) | 0.987 (inactive) |

| SMILES | fold change of Cadaverine concentration |
| --- | --- |
| COc1ccc2c(c1)c(CC(=O)OCC(=O)O)c(C)n2C(=O)c1ccc(Cl)cc1 [Acemetacin] (20 µM) | 1.01 (inactive) |
| Cn1cnc([N+](=O)[O-])c1Sc1ncnc2[nH]cnc12 [Azathioprine] (20 µM) | 0.992 (inactive) |
| CCOC(=O)c1ccc(N)cc1 [Benzocaine] (20 µM) | 1.01 (inactive) |
| COC1=C(OC)C(=O)C(CCCCCCCCCCO)=C(C)C1=O [Idebenone] (20 µM) | 1.08 (inactive) |
| CC(=O)NCCCS(=O)(=O)O [Acamprosate calcium] (20 µM) | 1 (inactive) |
| CC(C)NCC(O)COc1cccc2[nH]c3ccccc3c12 (centres undefined) [Carazolol] (20 µM) | 0.992 (inactive) |
| CC(C(=O)O)c1ccc(N2Cc3ccccc3C2=O)cc1 (centres undefined) [Indoprofen] (20 µM) | 0.982 (inactive) |
| CC1(C)S[C@@H]2[C@H](NC(=O)[C@H](N)c3ccccc3)C(=O)N2[C@H]1C(=O)O [Ampicillin trihydrate] (20 µM) | 1.06 (inactive) |
| CCN1CCCC1CNC(=O)c1cc(S(=O)(=O)CC)c(N)cc1OC (centres undefined) [Amisulpride] (20 µM) | 0.999 (inactive) |
| COC(=O)Nc1nc2cc(C(=O)c3ccc(F)cc3)ccc2[nH]1 [Flubendazol] (20 µM) | 1.01 (inactive) |
| CCOc1nc2cccc(C(=O)OCc3oc(=O)oc3C)c2n1Cc1ccc(-c2ccccc2-c2noc(=O)[nH]2)cc1 [Azilsartan medoxomil] (20 µM) | 0.999 (inactive) |
| COc1cc(C(=O)N2CCOCC2)cc(OC)c1OC [Trimetozine] (20 µM) | 1 (inactive) |
| CC(C)NC[C@@H](O)COc1ccc(CC(N)=O)cc1 [(R,+) Atenolol] (20 µM) | 1.04 (inactive) |
| O=C(O)Cc1sc(-c2ccccc2)nc1-c1ccc(Cl)cc1 [Fentiazac] (20 µM) | 1.03 (inactive) |
| Nc1nc(CC(=O)Nc2ccc(CCNC[C@H](O)c3ccccc3)cc2)cs1 [Mirabegron] (20 µM) | 1.01 (inactive) |
| NS(=O)(=O)c1cc2c(cc1Cl)NC(CC1CCCC1)NS2(=O)=O (centres undefined) [Cyclopenthiazide] (20 µM) | 0.996 (inactive) |
| Cc1cc(/C=C/c2ccc3cc(N(C)C)ccc3[n+]2C)c(C)n1-c1ccccc1 [Pyrvinium pamoate] (20 µM) | 1.02 (inactive) |
| CN1CCC(=C2c3ccccc3C=Cc3ccccc32)CC1 [Cyproheptadine hydrochloride] (20 µM) | 0.999 (inactive) |
| Cc1ccccc1OCC(O)CO (centres undefined) [Mephenesin] (20 µM) | 1 (inactive) |
